According to PMC11062922 (Nature Chemical Biology, 2023):
Read-outs that look alike come from different tables or passages of the source.

Legend:
Conditions in all cases: read-out: apparent Kd, n = 1
ACVR1 = test system: ACVR1
CDK6 = test system: CDK6
CLK1 = test system: CLK1
MAP2K1 = test system: MAP2K1
[1] = compound concentrations:100 nM and 1000 nM (sheet 'Lestaurtinib' of Supplementary Table 1),run:Lestaurtinib_02422_R1,Plate:MR006
[2] = compound concentrations:100 nM and 1000 nM (sheet 'Lestaurtinib' of Supplementary Table 1),run:Lestaurtinib_02443_R3,Plate:MR009
[3] = compound concentrations:100 nM and 1000 nM (sheet 'Lestaurtinib' of Supplementary Table 1),run:Lestaurtinib_02572_R1,Plate:MR015
[4] = compound concentrations:100 nM and 1000 nM (sheet 'Lestaurtinib' of Supplementary Table 1),run:Lestaurtinib_02577_R1,Plate:MR016
[5] = compound concentrations:100 nM and 1000 nM (sheet 'Lestaurtinib' of Supplementary Table 1),run:Lestaurtinib_02584_R3,Plate:MR017
[6] = compound concentrations:100 nM and 1000 nM (sheet 'Lestaurtinib' of Supplementary Table 1),run:Lestaurtinib_02748_R1,Plate:MR024
[7] = compound concentrations:100 nM and 1000 nM (sheet 'Lestaurtinib' of Supplementary Table 1),run:Lestaurtinib_02766_R3,Plate:MR027
[8] = compound concentrations:100 nM and 1000 nM (sheet 'Lestaurtinib' of Supplementary Table 1),run:Lestaurtinib_02896_R1,Plate:MR030
[9] = compound concentrations:100 nM and 1000 nM (sheet 'Lestaurtinib' of Supplementary Table 1),run:Lestaurtinib_02367_R1,Plate:MR003
[10] = compound concentrations:100 nM and 1000 nM (sheet 'Lestaurtinib' of Supplementary Table 1),run:Lestaurtinib_02381_R1,Plate:MR004
[11] = compound concentrations:100 nM and 1000 nM (sheet 'Lestaurtinib' of Supplementary Table 1),run:Lestaurtinib_02496_R3,Plate:MR013
[12] = compound concentrations:100 nM and 1000 nM (sheet 'Lestaurtinib' of Supplementary Table 1),run:Lestaurtinib_02765_R3,Plate:MR026
[13] = compound concentrations:100 nM and 1000 nM (sheet 'Lestaurtinib' of Supplementary Table 1),run:Lestaurtinib_02367_R2,Plate:MR003
[14] = compound concentrations:100 nM and 1000 nM (sheet 'Lestaurtinib' of Supplementary Table 1),run:Lestaurtinib_02438_R3,Plate:MR008
[15] = compound concentrations:100 nM and 1000 nM (sheet 'Lestaurtinib' of Supplementary Table 1),run:Lestaurtinib_02443_R1,Plate:MR009
[16] = compound concentrations:100 nM and 1000 nM (sheet 'Lestaurtinib' of Supplementary Table 1),run:Lestaurtinib_02443_R2,Plate:MR009
[17] = compound concentrations:100 nM and 1000 nM (sheet 'Lestaurtinib' of Supplementary Table 1),run:Lestaurtinib_02473_R1,Plate:MR010
[18] = compound concentrations:100 nM and 1000 nM (sheet 'Lestaurtinib' of Supplementary Table 1),run:Lestaurtinib_02473_R2,Plate:MR010
[19] = compound concentrations:100 nM and 1000 nM (sheet 'Lestaurtinib' of Supplementary Table 1),run:Lestaurtinib_02566_R1,Plate:MR014

Lestaurtinib
potency estimated from few doses (ACVR1; compound concentrations:100 nM and 1000 nM (sheet 'Lestaurtinib' of Supplementary Table 1),run:Lestaurtinib_02339_R2,Plate:MR001): 1510 nM
potency estimated from few doses (ACVR1; compound concentrations:100 nM and 1000 nM (sheet 'Lestaurtinib' of Supplementary Table 1),run:Lestaurtinib_02407_R1,Plate:MR005): 1540 nM
potency estimated from few doses (ACVR1; [1]): 1350 nM
potency estimated from few doses (ACVR1; [2]): 946 nM
potency estimated from few doses (ACVR1; compound concentrations:100 nM and 1000 nM (sheet 'Lestaurtinib' of Supplementary Table 1),run:Lestaurtinib_02473_R3,Plate:MR010): 958 nM
potency estimated from few doses (ACVR1; [3]): 671 nM
potency estimated from few doses (ACVR1; [4]): 1530 nM
potency estimated from few doses (ACVR1; compound concentrations:100 nM and 1000 nM (sheet 'Lestaurtinib' of Supplementary Table 1),run:Lestaurtinib_02577_R3,Plate:MR016): 1360 nM
potency estimated from few doses (ACVR1; [5]): 1580 nM
potency estimated from few doses (ACVR1; [6]): 1460 nM
potency estimated from few doses (ACVR1; [7]): 1420 nM
potency estimated from few doses (ACVR1; [8]): 1240 nM
potency estimated from few doses (CDK6; compound concentrations:100 nM and 1000 nM (sheet 'Lestaurtinib' of Supplementary Table 1),run:Lestaurtinib_02339_R3,Plate:MR001): 1400 nM
potency estimated from few doses (CDK6; [9]): 1630 nM
potency estimated from few doses (CDK6; [10]): 1670 nM
potency estimated from few doses (CDK6; compound concentrations:100 nM and 1000 nM (sheet 'Lestaurtinib' of Supplementary Table 1),run:Lestaurtinib_02407_R2,Plate:MR005): 1670 nM
potency estimated from few doses (CDK6; [2]): 2020 nM
potency estimated from few doses (CDK6; [11]): 1830 nM
potency estimated from few doses (CDK6; compound concentrations:100 nM and 1000 nM (sheet 'Lestaurtinib' of Supplementary Table 1),run:Lestaurtinib_02601_R1,Plate:MR018): 1350 nM
potency estimated from few doses (CDK6; [12]): 1590 nM
potency estimated from few doses (CDK6; [8]): 1370 nM
potency estimated from few doses (CDK6; compound concentrations:100 nM and 1000 nM (sheet 'Lestaurtinib' of Supplementary Table 1),run:Lestaurtinib_03260_R1,Plate:MR033): 914 nM
potency estimated from few doses (CDK6; compound concentrations:100 nM and 1000 nM (sheet 'Lestaurtinib' of Supplementary Table 1),run:Lestaurtinib_03260_R3,Plate:MR033): 157 nM
potency estimated from few doses (CLK1; compound concentrations:100 nM and 1000 nM (sheet 'Lestaurtinib' of Supplementary Table 1),run:Lestaurtinib_02364_R1,Plate:MR002): 130 nM
potency estimated from few doses (CLK1; compound concentrations:100 nM and 1000 nM (sheet 'Lestaurtinib' of Supplementary Table 1),run:Lestaurtinib_02364_R3,Plate:MR002): 175 nM
potency estimated from few doses (CLK1; [13]): 153 nM
potency estimated from few doses (CLK1; compound concentrations:100 nM and 1000 nM (sheet 'Lestaurtinib' of Supplementary Table 1),run:Lestaurtinib_02367_R3,Plate:MR003): 240 nM
potency estimated from few doses (CLK1; compound concentrations:100 nM and 1000 nM (sheet 'Lestaurtinib' of Supplementary Table 1),run:Lestaurtinib_02407_R3,Plate:MR005): 176 nM
potency estimated from few doses (CLK1; [1]): 88.2 nM
potency estimated from few doses (CLK1; compound concentrations:100 nM and 1000 nM (sheet 'Lestaurtinib' of Supplementary Table 1),run:Lestaurtinib_02422_R2,Plate:MR006): 4.49 nM
potency estimated from few doses (CLK1; compound concentrations:100 nM and 1000 nM (sheet 'Lestaurtinib' of Supplementary Table 1),run:Lestaurtinib_02422_R3,Plate:MR006): 115 nM
potency estimated from few doses (CLK1; compound concentrations:100 nM and 1000 nM (sheet 'Lestaurtinib' of Supplementary Table 1),run:Lestaurtinib_02437_R1,Plate:MR007): 132 nM
potency estimated from few doses (CLK1; compound concentrations:100 nM and 1000 nM (sheet 'Lestaurtinib' of Supplementary Table 1),run:Lestaurtinib_02437_R2,Plate:MR007): 160 nM
potency estimated from few doses (CLK1; [14]): 124 nM
potency estimated from few doses (CLK1; [15]): 154 nM
potency estimated from few doses (CLK1; [16]): 115 nM
potency estimated from few doses (CLK1; [2]): 133 nM
potency estimated from few doses (CLK1; [17]): 93.7 nM
potency estimated from few doses (CLK1; [18]): 131 nM
potency estimated from few doses (CLK1; compound concentrations:100 nM and 1000 nM (sheet 'Lestaurtinib' of Supplementary Table 1),run:Lestaurtinib_02482_R3,Plate:MR011): 170 nM
potency estimated from few doses (CLK1; compound concentrations:100 nM and 1000 nM (sheet 'Lestaurtinib' of Supplementary Table 1),run:Lestaurtinib_02487_R2,Plate:MR012): 196 nM
potency estimated from few doses (CLK1; [11]): 84.6 nM
potency estimated from few doses (CLK1; [19]): 131 nM
potency estimated from few doses (CLK1; compound concentrations:100 nM and 1000 nM (sheet 'Lestaurtinib' of Supplementary Table 1),run:Lestaurtinib_02566_R3,Plate:MR014): 151 nM
potency estimated from few doses (CLK1; [3]): 130 nM
potency estimated from few doses (CLK1; compound concentrations:100 nM and 1000 nM (sheet 'Lestaurtinib' of Supplementary Table 1),run:Lestaurtinib_02572_R2,Plate:MR015): 137 nM
potency estimated from few doses (CLK1; [4]): 206 nM
potency estimated from few doses (CLK1; [5]): 202 nM
potency estimated from few doses (CLK1; compound concentrations:100 nM and 1000 nM (sheet 'Lestaurtinib' of Supplementary Table 1),run:Lestaurtinib_02601_R2,Plate:MR018): 232 nM
potency estimated from few doses (CLK1; compound concentrations:100 nM and 1000 nM (sheet 'Lestaurtinib' of Supplementary Table 1),run:Lestaurtinib_02606_R2,Plate:MR019): 69.6 nM
potency estimated from few doses (CLK1; compound concentrations:100 nM and 1000 nM (sheet 'Lestaurtinib' of Supplementary Table 1),run:Lestaurtinib_02606_R3,Plate:MR019): 167 nM
potency estimated from few doses (CLK1; compound concentrations:100 nM and 1000 nM (sheet 'Lestaurtinib' of Supplementary Table 1),run:Lestaurtinib_02624_R1,Plate:MR020): 235 nM
potency estimated from few doses (CLK1; compound concentrations:100 nM and 1000 nM (sheet 'Lestaurtinib' of Supplementary Table 1),run:Lestaurtinib_02624_R2,Plate:MR020): 113 nM
potency estimated from few doses (CLK1; compound concentrations:100 nM and 1000 nM (sheet 'Lestaurtinib' of Supplementary Table 1),run:Lestaurtinib_02624_R3,Plate:MR020): 160 nM
potency estimated from few doses (CLK1; compound concentrations:100 nM and 1000 nM (sheet 'Lestaurtinib' of Supplementary Table 1),run:Lestaurtinib_02724_R2,Plate:MR021): 179 nM
potency estimated from few doses (CLK1; compound concentrations:100 nM and 1000 nM (sheet 'Lestaurtinib' of Supplementary Table 1),run:Lestaurtinib_02724_R3,Plate:MR021): 163 nM
potency estimated from few doses (CLK1; compound concentrations:100 nM and 1000 nM (sheet 'Lestaurtinib' of Supplementary Table 1),run:Lestaurtinib_02741_R1,Plate:MR023): 211 nM
potency estimated from few doses (CLK1; [6]): 237 nM
potency estimated from few doses (CLK1; compound concentrations:100 nM and 1000 nM (sheet 'Lestaurtinib' of Supplementary Table 1),run:Lestaurtinib_02752_R1,Plate:MR025): 146 nM
potency estimated from few doses (CLK1; compound concentrations:100 nM and 1000 nM (sheet 'Lestaurtinib' of Supplementary Table 1),run:Lestaurtinib_02765_R1,Plate:MR026): 278 nM
potency estimated from few doses (CLK1; [12]): 244 nM
potency estimated from few doses (CLK1; compound concentrations:100 nM and 1000 nM (sheet 'Lestaurtinib' of Supplementary Table 1),run:Lestaurtinib_02766_R1,Plate:MR027): 143 nM
potency estimated from few doses (CLK1; [7]): 154 nM
potency estimated from few doses (CLK1; compound concentrations:100 nM and 1000 nM (sheet 'Lestaurtinib' of Supplementary Table 1),run:Lestaurtinib_02768_R2,Plate:MR028): 141 nM
potency estimated from few doses (CLK1; compound concentrations:100 nM and 1000 nM (sheet 'Lestaurtinib' of Supplementary Table 1),run:Lestaurtinib_02768_R3,Plate:MR028): 135 nM
potency estimated from few doses (CLK1; compound concentrations:100 nM and 1000 nM (sheet 'Lestaurtinib' of Supplementary Table 1),run:Lestaurtinib_02795_R1,Plate:MR022): 93.8 nM
potency estimated from few doses (CLK1; compound concentrations:100 nM and 1000 nM (sheet 'Lestaurtinib' of Supplementary Table 1),run:Lestaurtinib_02802_R3,Plate:MR029): 22.2 nM
potency estimated from few doses (CLK1; [8]): 136 nM
potency estimated from few doses (CLK1; compound concentrations:100 nM and 1000 nM (sheet 'Lestaurtinib' of Supplementary Table 1),run:Lestaurtinib_02896_R2,Plate:MR030): 82.8 nM
potency estimated from few doses (CLK1; compound concentrations:100 nM and 1000 nM (sheet 'Lestaurtinib' of Supplementary Table 1),run:Lestaurtinib_03172_R3,Plate:MR031): 134 nM
potency estimated from few doses (CLK1; compound concentrations:100 nM and 1000 nM (sheet 'Lestaurtinib' of Supplementary Table 1),run:Lestaurtinib_03252_R1,Plate:MR032): 130 nM
potency estimated from few doses (CLK1; compound concentrations:100 nM and 1000 nM (sheet 'Lestaurtinib' of Supplementary Table 1),run:Lestaurtinib_03252_R2,Plate:MR032): 25.4 nM
potency estimated from few doses (CLK1; compound concentrations:100 nM and 1000 nM (sheet 'Lestaurtinib' of Supplementary Table 1),run:Lestaurtinib_03260_R2,Plate:MR033): 248 nM
potency estimated from few doses (MAP2K1; compound concentrations:100 nM and 1000 nM (sheet 'Lestaurtinib' of Supplementary Table 1),run:Lestaurtinib_02339_R1,Plate:MR001): 2070 nM
potency estimated from few doses (MAP2K1; [9]): 825 nM
potency estimated from few doses (MAP2K1; [13]): 1420 nM
potency estimated from few doses (MAP2K1; [10]): 579 nM
potency estimated from few doses (MAP2K1; compound concentrations:100 nM and 1000 nM (sheet 'Lestaurtinib' of Supplementary Table 1),run:Lestaurtinib_02381_R2,Plate:MR004): 1760 nM
potency estimated from few doses (MAP2K1; compound concentrations:100 nM and 1000 nM (sheet 'Lestaurtinib' of Supplementary Table 1),run:Lestaurtinib_02381_R3,Plate:MR004): 2000 nM
potency estimated from few doses (MAP2K1; [1]): 1620 nM
potency estimated from few doses (MAP2K1; compound concentrations:100 nM and 1000 nM (sheet 'Lestaurtinib' of Supplementary Table 1),run:Lestaurtinib_02438_R2,Plate:MR008): 1630 nM
potency estimated from few doses (MAP2K1; [14]): 1400 nM
potency estimated from few doses (MAP2K1; [15]): 1540 nM
potency estimated from few doses (MAP2K1; [16]): 1360 nM
potency estimated from few doses (MAP2K1; [17]): 1690 nM
potency estimated from few doses (MAP2K1; [18]): 1430 nM
potency estimated from few doses (MAP2K1; [19]): 656 nM
potency estimated from few doses (MAP2K1; [3]): 1430 nM
